Laboratory results: PubChem BioAssay (NCI)
Compounds without any hit were thinned out: in the full panel of roughly 83,000, 20% have a hit.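 Growth was measured after 48 h exposure to one concentration of compound in 96-well plates. Values under 10 count as active.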 Activity calls are given as the source filed them.

Each molecule was assayed on HL-60(TB) leukemia (assay: NCI-60 one-dose screen, 48 h (100 = growth as untreated, 0 = no growth, -100 = all killed)). Details: 10 µM unless noted.
In the case of Cc1ccc(CSc2nc(-c3ccc(Cl)cc3)c(C#N)c(N3CCOCC3)n2)cc1, the growth is reported as 98.2% (inactive).
COc1ccc(/C=C/C(=O)c2ccc(NC(=O)CSc3nnc(-c4ccc5nc(-c6ccc(Cl)cc6)[nH]c5c4)o3)cc2)cc1 was tested, and the growth was 78.6% (inactive).
With CC(Nc1c(C#N)cnc2ccc(-c3cncc(O)c3)cc12)c1ccccc1 (stereo not drawn) the growth was 3.91% (active).
For O=C1[C@H]2Cc3c([nH]c4ccccc34)[C@@H](c3c(Cl)cccc3Cl)N2C(=O)CN1C1CCN(Cc2ccccc2)CC1, the growth was 65.7% (inactive).
CN1CCN(c2ccc(Nc3nc(NCCNS(=O)(=O)c4ccccc4)c4sccc4n3)cc2)CC1 was tested, and the growth was 103% (inactive).
In the case of Cn1c(SCC(=O)c2ccco2)nc2ccccc2c1=O, the growth is reported as 98.3% (inactive).
In the case of Brc1cc(-c2cc(-c3ccc4c(c3)OCCO4)[nH]n2)cs1, the growth is reported as 24% (inactive).
With O=C(Nc1ccc(Br)cc1)Nc1nc2ccc([N+](=O)[O-])cc2s1 the growth was -44.3% (active).
With C=C=COc1cccc(/C(N)=N/C(N)=N/c2nc3ccccc3s2)c1 the growth was 97.8% (inactive).
Cc1ccc(C(=O)Nc2ccc(CNCCN3CCOCC3)c(C(F)(F)F)c2)cc1C#Cc1cnc2cccnn12 was tested, and the growth was -21.3% (active).
In the case of Cc1cc(=O)oc2cc(OCCCOc3ccc(/C=C/C(=O)Nc4ccc(Br)cc4)cc3)ccc12, the growth is reported as 95.8% (inactive).
In the case of NS(=O)(=O)c1ccc(Nc2nc(SCC(=O)c3ccc(Cl)cc3)nc3ccccc23)cc1, the growth is reported as 103% (inactive).
CCCCCCNC(=O)Oc1ccc(/C(=C(/C)c2ccc(OC)cc2)c2ccc(OCCN3CCCCCC3)cc2)cc1 was tested, and the growth was -0.81% (active).
